# From the supplement of paper PMC10849652
# About 8,800 targets were measured; listed, in parts, are those with a hit and a random draw of the rest. About 0.5% of all pairs of compound and target were hits.
# Compound: CNC(=O)C1=CC=CC=C1NC2=NC(=NC=C2Cl)NC3=C(C=C(C=C3)N4CCOCC4)OC
# Assay: log2 fold change, soluble protein after heating vs DMSO (PISA); higher = thermal stabilisation; K562 lysate, 10 uM; active = over 0.2 and 3.5 SD of the protein, either way, in both replicates (recomputed)
# Summary of the method: (§1)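 K562 pellets were dounce-homogenised in PBS pH 7.4 with 1 mM MgCl2, and the crude extract at 1 mg/mL protein was treated with 10 μM compound for 30 min. Aliquots were heated for 3 min across 48°C-58°C, pooled, and brought to 0.5% NP-40 at 4°C; soluble protein was the supernatant after 21,000xg for 90 min. Soluble protein was quantified by TMTpro 16plex LC-MS/MS with channel sums equalised, and reported as log2 fold change in thermal stability against DMSO controls, with values from duplicates.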
# UniProt Q99496, sequence (Q99496 whole entry, looked up): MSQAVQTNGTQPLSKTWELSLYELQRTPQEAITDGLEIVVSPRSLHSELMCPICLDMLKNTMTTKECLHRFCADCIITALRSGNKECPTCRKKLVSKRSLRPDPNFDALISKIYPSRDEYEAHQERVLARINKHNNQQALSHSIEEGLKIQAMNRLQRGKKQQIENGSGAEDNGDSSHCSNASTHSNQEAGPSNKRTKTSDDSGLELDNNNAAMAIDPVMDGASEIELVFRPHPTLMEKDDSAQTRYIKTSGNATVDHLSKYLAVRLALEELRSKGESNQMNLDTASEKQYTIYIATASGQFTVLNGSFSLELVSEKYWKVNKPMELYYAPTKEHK
# UniProt Q9NTN9, sequence (Q9NTN9 whole entry, looked up): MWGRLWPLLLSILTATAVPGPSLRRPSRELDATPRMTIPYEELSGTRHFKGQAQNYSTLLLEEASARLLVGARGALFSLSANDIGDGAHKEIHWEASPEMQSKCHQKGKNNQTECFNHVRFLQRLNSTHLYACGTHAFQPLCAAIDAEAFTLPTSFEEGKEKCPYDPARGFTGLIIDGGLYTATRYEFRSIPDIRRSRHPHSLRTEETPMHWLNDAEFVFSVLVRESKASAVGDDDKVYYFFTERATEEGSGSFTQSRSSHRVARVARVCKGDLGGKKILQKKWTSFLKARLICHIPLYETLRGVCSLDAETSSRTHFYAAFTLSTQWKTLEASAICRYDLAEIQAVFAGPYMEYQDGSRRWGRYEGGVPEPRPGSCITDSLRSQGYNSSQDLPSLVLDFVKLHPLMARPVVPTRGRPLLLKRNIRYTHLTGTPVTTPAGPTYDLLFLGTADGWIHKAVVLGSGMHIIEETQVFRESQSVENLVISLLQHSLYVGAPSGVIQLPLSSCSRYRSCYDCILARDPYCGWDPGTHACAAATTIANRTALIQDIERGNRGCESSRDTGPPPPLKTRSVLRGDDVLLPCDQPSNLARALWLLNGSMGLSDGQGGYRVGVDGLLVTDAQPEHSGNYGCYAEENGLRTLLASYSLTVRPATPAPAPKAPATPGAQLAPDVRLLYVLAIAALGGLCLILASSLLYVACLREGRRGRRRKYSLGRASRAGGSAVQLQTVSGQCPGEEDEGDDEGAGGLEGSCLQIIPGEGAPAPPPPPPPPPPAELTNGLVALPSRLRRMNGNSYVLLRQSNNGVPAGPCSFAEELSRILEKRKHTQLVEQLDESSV
# UniProt O94761, sequence (O94761 whole entry, looked up): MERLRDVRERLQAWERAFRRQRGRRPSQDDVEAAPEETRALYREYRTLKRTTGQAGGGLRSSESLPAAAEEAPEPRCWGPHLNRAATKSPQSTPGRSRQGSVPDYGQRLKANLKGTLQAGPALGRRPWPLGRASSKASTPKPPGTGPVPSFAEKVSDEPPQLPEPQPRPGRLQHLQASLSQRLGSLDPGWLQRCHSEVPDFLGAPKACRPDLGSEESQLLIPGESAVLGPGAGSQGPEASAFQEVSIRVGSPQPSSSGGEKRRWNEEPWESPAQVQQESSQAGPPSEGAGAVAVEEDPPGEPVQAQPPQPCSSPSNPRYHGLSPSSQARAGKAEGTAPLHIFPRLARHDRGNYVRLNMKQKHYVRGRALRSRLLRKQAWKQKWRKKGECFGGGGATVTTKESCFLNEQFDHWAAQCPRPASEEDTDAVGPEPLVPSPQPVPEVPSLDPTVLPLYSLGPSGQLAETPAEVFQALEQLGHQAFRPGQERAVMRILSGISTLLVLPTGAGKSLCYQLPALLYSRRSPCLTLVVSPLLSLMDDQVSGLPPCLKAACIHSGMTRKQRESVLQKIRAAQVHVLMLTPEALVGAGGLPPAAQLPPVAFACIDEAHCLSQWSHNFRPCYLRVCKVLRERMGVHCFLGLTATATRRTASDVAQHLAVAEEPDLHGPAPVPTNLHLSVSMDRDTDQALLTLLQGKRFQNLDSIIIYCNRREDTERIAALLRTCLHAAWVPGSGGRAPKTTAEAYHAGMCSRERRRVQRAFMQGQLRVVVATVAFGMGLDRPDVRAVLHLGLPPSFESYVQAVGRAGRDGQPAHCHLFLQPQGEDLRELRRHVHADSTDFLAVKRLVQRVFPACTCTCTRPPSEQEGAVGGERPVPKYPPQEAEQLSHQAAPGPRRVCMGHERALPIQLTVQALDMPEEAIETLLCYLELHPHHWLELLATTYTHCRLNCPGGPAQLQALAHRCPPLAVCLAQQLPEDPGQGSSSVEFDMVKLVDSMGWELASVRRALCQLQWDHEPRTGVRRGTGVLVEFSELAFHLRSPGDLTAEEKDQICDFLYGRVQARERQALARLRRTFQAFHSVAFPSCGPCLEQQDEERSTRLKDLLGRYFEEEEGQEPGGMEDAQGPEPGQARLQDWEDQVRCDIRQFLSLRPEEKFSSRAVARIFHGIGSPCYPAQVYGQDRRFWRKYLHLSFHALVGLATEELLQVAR
# UniProt Q7L0Q8, sequence (Q7L0Q8 whole entry, looked up): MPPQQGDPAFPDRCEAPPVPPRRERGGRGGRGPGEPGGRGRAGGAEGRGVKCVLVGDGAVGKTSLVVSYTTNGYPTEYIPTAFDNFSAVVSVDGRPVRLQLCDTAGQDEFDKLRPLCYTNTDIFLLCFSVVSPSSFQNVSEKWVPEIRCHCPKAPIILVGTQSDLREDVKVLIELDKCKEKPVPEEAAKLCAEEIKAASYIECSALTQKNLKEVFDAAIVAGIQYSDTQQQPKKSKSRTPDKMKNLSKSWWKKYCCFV
# UniProt Q96JX3, sequence (Q96JX3 whole entry, looked up): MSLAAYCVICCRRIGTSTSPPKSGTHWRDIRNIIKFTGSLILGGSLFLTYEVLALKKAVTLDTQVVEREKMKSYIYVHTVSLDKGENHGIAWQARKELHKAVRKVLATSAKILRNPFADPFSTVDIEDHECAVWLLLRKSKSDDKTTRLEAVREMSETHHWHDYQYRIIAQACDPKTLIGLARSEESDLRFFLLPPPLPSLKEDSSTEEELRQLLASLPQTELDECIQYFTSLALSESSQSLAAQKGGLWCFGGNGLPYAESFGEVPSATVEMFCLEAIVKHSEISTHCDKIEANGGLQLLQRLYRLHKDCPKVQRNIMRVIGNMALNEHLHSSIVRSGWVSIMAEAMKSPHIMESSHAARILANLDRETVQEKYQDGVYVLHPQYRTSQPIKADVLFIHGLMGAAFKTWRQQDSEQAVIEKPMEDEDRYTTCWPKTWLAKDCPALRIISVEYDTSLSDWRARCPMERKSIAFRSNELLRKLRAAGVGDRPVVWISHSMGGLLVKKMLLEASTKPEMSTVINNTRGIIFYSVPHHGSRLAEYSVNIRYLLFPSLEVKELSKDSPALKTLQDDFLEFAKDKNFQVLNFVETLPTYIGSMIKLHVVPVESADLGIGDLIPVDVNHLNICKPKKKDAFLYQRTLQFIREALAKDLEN
# UniProt Q96E14, sequence (Q96E14 whole entry, looked up): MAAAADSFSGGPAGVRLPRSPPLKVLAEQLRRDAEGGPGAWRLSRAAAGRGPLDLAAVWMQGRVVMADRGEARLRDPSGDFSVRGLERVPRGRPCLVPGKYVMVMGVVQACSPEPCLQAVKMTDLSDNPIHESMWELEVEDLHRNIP
# UniProt Q8TC12, sequence (Q8TC12 whole entry, looked up): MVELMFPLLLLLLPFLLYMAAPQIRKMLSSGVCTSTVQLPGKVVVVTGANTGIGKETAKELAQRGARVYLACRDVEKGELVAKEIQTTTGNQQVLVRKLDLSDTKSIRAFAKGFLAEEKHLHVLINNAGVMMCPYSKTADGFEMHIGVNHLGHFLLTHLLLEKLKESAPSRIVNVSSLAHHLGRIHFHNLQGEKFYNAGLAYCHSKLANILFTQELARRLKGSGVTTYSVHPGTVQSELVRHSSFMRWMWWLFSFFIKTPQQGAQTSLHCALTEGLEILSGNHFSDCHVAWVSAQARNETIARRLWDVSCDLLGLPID
# UniProt O75582, sequence (O75582 whole entry, looked up): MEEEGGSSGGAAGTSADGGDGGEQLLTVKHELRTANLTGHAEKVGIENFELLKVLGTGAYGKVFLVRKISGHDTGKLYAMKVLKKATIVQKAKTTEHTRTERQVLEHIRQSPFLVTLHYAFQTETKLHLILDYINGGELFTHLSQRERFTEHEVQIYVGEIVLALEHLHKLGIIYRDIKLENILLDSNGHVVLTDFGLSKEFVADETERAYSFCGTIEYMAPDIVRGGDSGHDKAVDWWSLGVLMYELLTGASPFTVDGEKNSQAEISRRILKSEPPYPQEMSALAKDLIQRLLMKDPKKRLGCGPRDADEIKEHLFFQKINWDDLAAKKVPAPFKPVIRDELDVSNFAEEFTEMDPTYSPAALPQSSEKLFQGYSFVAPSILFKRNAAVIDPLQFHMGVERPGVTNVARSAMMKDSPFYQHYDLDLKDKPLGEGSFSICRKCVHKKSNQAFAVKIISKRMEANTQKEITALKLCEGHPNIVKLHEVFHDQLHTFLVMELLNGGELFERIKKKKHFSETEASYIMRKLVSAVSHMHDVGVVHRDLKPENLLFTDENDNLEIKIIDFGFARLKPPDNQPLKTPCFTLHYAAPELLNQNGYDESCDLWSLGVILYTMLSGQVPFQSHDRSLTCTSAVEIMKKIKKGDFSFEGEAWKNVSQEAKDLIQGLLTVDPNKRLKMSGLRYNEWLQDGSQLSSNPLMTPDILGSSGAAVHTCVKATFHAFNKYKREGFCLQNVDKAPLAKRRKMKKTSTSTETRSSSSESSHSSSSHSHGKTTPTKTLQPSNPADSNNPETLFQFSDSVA
# UniProt Q9BWG6, sequence (Q9BWG6 whole entry, looked up): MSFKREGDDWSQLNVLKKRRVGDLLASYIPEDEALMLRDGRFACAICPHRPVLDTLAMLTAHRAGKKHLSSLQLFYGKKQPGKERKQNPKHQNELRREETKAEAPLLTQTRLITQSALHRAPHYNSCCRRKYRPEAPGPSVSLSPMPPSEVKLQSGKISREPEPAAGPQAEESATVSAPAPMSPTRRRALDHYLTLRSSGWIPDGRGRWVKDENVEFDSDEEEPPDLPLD
# UniProt Q9Y6D0, sequence (Q9Y6D0 whole entry, looked up): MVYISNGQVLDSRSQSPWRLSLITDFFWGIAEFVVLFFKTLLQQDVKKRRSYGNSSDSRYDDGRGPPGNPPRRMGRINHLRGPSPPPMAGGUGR
row,Target,log2 fold change
1,RXRA (UniProt P19793),-0.06 (inactive)
2,SATB2 (UniProt Q9UPW6),-0.019 (inactive)
3,SEMA4G isoform 2 (UniProt Q9NTN9),0.122 (inactive)
4,SERAC1 (UniProt Q96JX3),-0.024 (inactive)
5,RNF17 (UniProt Q9BXT8),0.096 (inactive)
6,"QSER1, A0A3B3IRW6",0.014 (inactive)
7,RPS6KA5 (UniProt O75582),0.009 (inactive)
8,RHOU (UniProt Q7L0Q8),-0.036 (inactive)
9,RNF2 (UniProt Q99496),0.067 (inactive)
10,RFWD3 (UniProt Q6PCD5),0.051 (inactive)
11,S100A6 (UniProt P06703),0.018 (inactive)
12,RNF24 isoform 2 (UniProt Q9Y225),0.003 (inactive)
13,RNF170 (UniProt Q96K19),-0.137 (inactive)
14,RYR1 (UniProt P21817),0.064 (inactive)
15,SCNM1 (UniProt Q9BWG6),0.117 (inactive)
16,ROBO2 isoform 3 (UniProt Q9HCK4),0.03 (inactive)
17,RAD54L (UniProt Q92698),0.013 (inactive)
18,RMI2 (UniProt Q96E14),-0.074 (inactive)
19,RNPC3 (UniProt Q96LT9),-0.047 (inactive)
20,RECQL4 (UniProt O94761),0.104 (inactive)
21,RDH11 (UniProt Q8TC12),0.011 (inactive)

# Compound: CNC(=O)c1ccc(Nc2ncc(C(F)(F)F)c(NCc3nccnc3N(C)S(C)(=O)=O)n2)cc1 [defactinib]
# Assay: as above
# Summary of the method: as §1
row,Target,log2 fold change
1,RUFY2 isoform 1 (UniProt Q8WXA3),0.066 (inactive)
2,SATB2 (UniProt Q9UPW6),-0.022 (inactive)
3,SEMA4G isoform 2 (UniProt Q9NTN9),-0.047 (inactive)
4,"QSER1, A0A3B3IRW6",0.019 (inactive)
5,RPS6KA5 (UniProt O75582),0.019 (inactive)
6,RHOU (UniProt Q7L0Q8),-0.073 (inactive)
7,RNF2 (UniProt Q99496),0.034 (inactive)
8,RAD17 (UniProt O75943),0.111 (inactive)
9,RFWD3 (UniProt Q6PCD5),0.082 (inactive)
10,S100A6 (UniProt P06703),-0.017 (inactive)
11,SELENOK (UniProt Q9Y6D0),0.123 (inactive)
12,RNF170 (UniProt Q96K19),0.027 (inactive)
13,RMI2 (UniProt Q96E14),0.265 (inactive)
14,RECQL4 (UniProt O94761),0.049 (inactive)
15,RDH11 (UniProt Q8TC12),0 (inactive)

# Compound: CNc1nc(-c2ccc3c(N)n[nH]c3c2)cc(N2C[C@@H](C(=O)NC3CCCCC3)CC[C@H]2C)n1
# Assay: as above
# Summary of the method: as §1
row,Target,log2 fold change
1,RXRA (UniProt P19793),0.072 (inactive)
2,SATB2 (UniProt Q9UPW6),-0.031 (inactive)
3,RALGAPB isoform 3 (UniProt Q86X10),0.064 (inactive)
4,SEMA4G isoform 2 (UniProt Q9NTN9),0.143 (inactive)
5,SERAC1 (UniProt Q96JX3),0.149 (inactive)
6,RNF17 (UniProt Q9BXT8),-0.183 (inactive)
7,"QSER1, A0A3B3IRW6",-0.035 (inactive)
8,RPS6KA5 (UniProt O75582),0.072 (inactive)
9,RHOU (UniProt Q7L0Q8),-0.17 (inactive)
10,RNF2 (UniProt Q99496),0.018 (inactive)
11,RAD17 (UniProt O75943),0.154 (inactive)
12,RFWD3 (UniProt Q6PCD5),-0.057 (inactive)
13,S100A6 (UniProt P06703),-0.126 (inactive)
14,SELENOK (UniProt Q9Y6D0),-0.001 (inactive)
15,RNF170 (UniProt Q96K19),-0.067 (inactive)
16,RYR1 (UniProt P21817),0.16 (inactive)
17,SEC16A isoform 3 (UniProt O15027),0.023 (inactive)
18,SCNM1 (UniProt Q9BWG6),0.127 (inactive)
19,RAD54L (UniProt Q92698),-0.132 (inactive)
20,RMI2 (UniProt Q96E14),0.007 (inactive)
21,RNPC3 (UniProt Q96LT9),0.082 (inactive)
22,RECQL4 (UniProt O94761),-0.02 (inactive)
23,RDH11 (UniProt Q8TC12),0.1 (inactive)

# Compound: COC(=O)N[C@@H](C)CNc1nccc(-c2cn(C(C)C)nc2-c2cc(Cl)cc(NS(C)(=O)=O)c2F)n1 [encorafenib]
# Assay: as above
# Summary of the method: as §1
row,Target,log2 fold change
1,RUFY2 isoform 1 (UniProt Q8WXA3),0.13 (inactive)
2,SATB2 (UniProt Q9UPW6),0.053 (inactive)
3,RALGAPB isoform 3 (UniProt Q86X10),0.073 (inactive)
4,SEMA4G isoform 2 (UniProt Q9NTN9),-0.193 (inactive)
5,SERAC1 (UniProt Q96JX3),-0.051 (inactive)
6,RNF17 (UniProt Q9BXT8),0.061 (inactive)
7,"QSER1, A0A3B3IRW6",0.059 (inactive)
8,RPS6KA5 (UniProt O75582),0.054 (inactive)
9,RHOU (UniProt Q7L0Q8),-0.088 (inactive)
10,RNF2 (UniProt Q99496),0.054 (inactive)
11,RAD17 (UniProt O75943),0.094 (inactive)
12,RFWD3 (UniProt Q6PCD5),0.1 (inactive)
13,S100A6 (UniProt P06703),-0.173 (inactive)
14,RYR1 (UniProt P21817),-0.024 (inactive)
15,SCNM1 (UniProt Q9BWG6),0.115 (inactive)
16,RMI2 (UniProt Q96E14),-0.054 (inactive)
17,RECQL4 (UniProt O94761),0.023 (inactive)
18,RDH11 (UniProt Q8TC12),0.092 (inactive)
